These results are taken from the supplement of paper PMC3334620.

Over roughly 33,000 sequences, “E-score (-0.5 to 0.5)” has its median near -8e-05; the highest 2% begin near 0.23. The sample as a whole holds a higher share of the highest values than the screen did.

The target in the experiment is T1, Nrg2 (UniProt P38082).
T1 sequence: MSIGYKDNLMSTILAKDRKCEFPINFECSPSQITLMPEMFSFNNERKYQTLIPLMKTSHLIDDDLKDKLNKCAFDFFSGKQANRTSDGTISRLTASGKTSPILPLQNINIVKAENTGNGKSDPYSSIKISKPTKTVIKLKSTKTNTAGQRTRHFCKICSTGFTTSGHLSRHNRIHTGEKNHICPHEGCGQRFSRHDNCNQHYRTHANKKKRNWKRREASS
Kind of experiment: PBM E-score (8-mer binding enrichment) (E-score (-0.5 to 0.5)); higher = stronger / more preferred TF binding. The note with it: protein concentration: 100 nM; construct: GST-full length. The method, boiled down: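 PURExpress in vitro transcription/translation supplied GST-tagged yeast transcription factors, either full-length or DNA-binding domain. Applied at about 100-200 nM to universal all-10-mer Agilent arrays double-stranded by primer extension, the bound protein was detected with fluorescent anti-GST. E-scores, modified Wilcoxon-Mann-Whitney statistics, were given by the Universal PBM Analysis Suite to ungapped eight-base words pooled with their reverse complements after masliner normalisation.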
For the sequence ACTAAGGG, the “PBM E-score” value was 0.0502.
Take AAATTGTA: the “PBM E-score” value is 0.0349.
Regarding ATATATGC, the “PBM E-score” value stood at 0.18.
With GACTCGGA, the “PBM E-score” value was -0.226.
With ATTGCGTC the figure was 0.237.
To CACGATAC belongs -0.129; to CATGGCCC, -0.066.
With ACACCGAC the figure was -0.151.
For the sequence ACTGTTTA, the “PBM E-score” value stood at -0.0842.
As to CAATTCCA, the “PBM E-score” value is -0.0703.
As for GGACGCCA, the “PBM E-score” value was -0.149.
TCTTCTAA: the “PBM E-score” value was determined as -0.0126.
Take AGGGACAT: the “PBM E-score” value turned out to be 0.301.
To TACTTCGA belongs 0.23.
With GCGCGGTA the figure was 0.271; with ATAATCAG, 0.0745; with AATCGTGT, 0.164.
To GCGCGGGA belongs 0.0263; to ATCGAGGG, 0.12; to ATATATGG, 0.23.
Take ATCCTTGC: the “PBM E-score” value was -0.0413.
As to AGGCCACA, the “PBM E-score” value amounted to -0.149.
With CGCGCGAG the figure was 0.245; with ATTCCACG, 0.0249; with TACCCTAA, 0.107.
To CACTGAAA belongs 0.0555; to CGCGCAGA, 0.232; to AGCCAAAC, 0.121.
With CCGAAACA the figure was 0.102.
Take CGAGGAAC: the “PBM E-score” value worked out at 0.269.
On to ACCCTGCT, for which the “PBM E-score” value is 0.0589.
With ATAAACCA the figure was -0.0416; with GAACCCCA, 0.26.
With AGTGAATC the figure was 0.0226.
To GGGTCCAC belongs 0.301.
As for AGGGGGCC, the “PBM E-score” value was found to be -0.189.
To CAGTACTC belongs -0.171.
To CACTTCAC belongs -0.0837; to CACCGCAA, 0.233; to GACAAGGA, 0.0442.
To CTTCTTGA belongs -0.0331; to AGCAGCCA, 0.0226; to AGGCCGGG, -0.266.
ACCGCCAC: the “PBM E-score” value was -0.117.
With GACAACTA, the “PBM E-score” value is 0.158.
To ACCGCATA belongs 0.0956; to AACTAAGT, 0.168.
Regarding CAAGCGCA, the “PBM E-score” value was determined as 0.363.
As for AGCAAGGC, the “PBM E-score” value is -0.0107.
To GCAAACGA belongs 0.0657.
To ATTATCGG belongs -0.142; to GAATGATC, -0.0614.
To GCCCTTGA belongs -0.00607; to ATTGTCGG, 0.247; to CCCCTGAA, 0.356.
With CGGCATTA, the “PBM E-score” value amounted to 0.0976.
CGAATCAA: the “PBM E-score” value was 0.22.
To ATATGATG belongs 0.0173; to ACAGTAGA, 0.138; to GAATATGA, -0.0524.
With AAGTGCGG the figure was 0.133.
With CTTGTGCC the figure was -0.222.
Consider CGCGCACC, for which the “PBM E-score” value was found to be 0.14.
With CTACAGGC the figure was -0.0785; with CTGGGGTC, 0.015; with GGATTATA, 0.24.
With GCGCACGC the figure was -0.0951.
For CGCGCGCG, the “PBM E-score” value was 0.302.
Turning to AAACCCAC, the “PBM E-score” value came to 0.218.
As for AATATCGC, the “PBM E-score” value stood at 0.104.
With CAGGGATG the figure was 0.211; with CAAATGCG, 0.268; with CGGTCTAA, -0.118.
With TCTCTAAA the figure was -0.134; with AACTAATA, 0.354; with GATATTAA, 0.147.
To ATATCGCA belongs -0.0927; to GGCGGGAA, -0.11.
As to CACGTAGG, the “PBM E-score” value stood at -0.156.
To CATGAATC belongs 0.115; to GTATGCAA, 0.0781; to CAGGGACA, 0.371.
To CGTGGGGA belongs 0.121.
For GTAAATCA, the “PBM E-score” value turned out to be 0.24.
With CTATCAAG the figure was 0.0817; with ACGGTCCA, -0.162; with CGGCCATA, -0.123.
With ATCGTGCC the figure was -0.145.
With GCATTGCC the figure was -0.0164; with TAAATGAA, 0.0819.
With AAACCGCA, the “PBM E-score” value was found to be -0.0776.
With AACAAAGG, the “PBM E-score” value is 0.0899.
With CACGCGAG the figure was 0.225.
With AGGGGTCG the figure was 0.0876.
To AAGTATGA belongs 0.0335; to CGGGAATA, 0.0776.
For the sequence CACGGCGA, the “PBM E-score” value was 0.0616.
To CATACCTA belongs -0.0293; to AACCTGTC, -0.0794; to CCAACTAA, 0.0905.
To GGGTCCAA belongs 0.322; to AATGGAAC, 0.108; to GATGAACC, -0.0336.
With AACCCTGG the figure was 0.315.
For the sequence CGCGCGTC, the “PBM E-score” value was determined as 0.262.
With AGATCAAA the figure was 0.0337; with AAGCGCAA, 0.147.
With AGCCTGGA the figure was -0.0491; with ACGCAGCT, 0.0108.
For CATGGGAA, the “PBM E-score” value was 0.0176.
